High-throughput results as filed in PubChem.
Hits are enriched below; roughly 2.4% of the tested compounds scored in any of these assays.
AmpC det inh – Promiscuous and Specific Inhibitors of AmpC Beta-Lactamase (assay with detergent) | P00811 | purified AmpC, nitrocefin hydrolysis with detergent | Potency, µM (highest dose often 28.7 µM), without a hit: at the highest dose activity change, negative = inhibition | hit rate 0.09% among 71,000; active means well fitted curve in the direction sought with a large enough effect; inconclusive means small, poorly fitted or top-dose-only effect; further: on the % scale 0 is the no-effect control and ±100 the full control effect
Target sequence (P00811 whole entry, looked up): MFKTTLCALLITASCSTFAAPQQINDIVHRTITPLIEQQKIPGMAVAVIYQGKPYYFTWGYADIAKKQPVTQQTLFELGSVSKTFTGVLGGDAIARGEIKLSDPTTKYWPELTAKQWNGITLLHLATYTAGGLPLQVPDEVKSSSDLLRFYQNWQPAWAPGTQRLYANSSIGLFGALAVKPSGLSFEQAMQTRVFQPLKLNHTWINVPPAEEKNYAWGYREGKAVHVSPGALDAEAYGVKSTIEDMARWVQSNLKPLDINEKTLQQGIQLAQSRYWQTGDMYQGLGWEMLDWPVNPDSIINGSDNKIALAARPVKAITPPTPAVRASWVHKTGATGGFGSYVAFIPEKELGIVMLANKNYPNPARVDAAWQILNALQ
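E. coli AmpC (5.3 nM) in 20 mM phosphate pH 7.0 with 0.01% Triton X-100, preincubated 15 min RT with compound; nitrocefin (2 uL of 800 uM stock) hydrolysis followed by 480 nm absorbance every 20 s over 4 min.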
LT uptake inh – qHTS Assay for Anthrax Lethal Toxin Internalization; Cells, anthrax lethal toxin internalization, FRET ratio (460/530); Potency, µM (doses to about 40 µM), without a hit: top-dose activity change, negative = inhibition, usual class: inhibitors; hit rate 0.67% among 70,000; AID 912, 2007; further: on the % scale 0 is the no-effect control and ±100 the full control effect; nearly all actives have a fitted effect of over 50% in size
AmpC nodet inh – Promiscuous and Specific Inhibitors of AmpC Beta-Lactamase (assay without detergent). P00811. AmpC nitrocefin hydrolysis, absorbance 480 nm, no detergent. Potency, µM (highest dose often 28.7 µM), inactives show at the highest dose activity change, negative = inhibition. hit rate 1.8% among 71,000; further: % of control where 0% means no effect
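Enzyme, pH 7.0 phosphate. Compound titrations were pre-incubated with AmpC for 15 min at room temperature before nitrocefin (stock 800 uM) addition; product formation was recorded at 480 nm every 20 s for 4 min.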
SmPrx2 inh – Schistosoma Mansoni Peroxiredoxins (Prx2); Schistosoma mansoni peroxiredoxin 2 (Prx2); Potency, µM; hit rate 0.07% among 65,000; S. mansoni Prx2 activity coupled to TGR/GSH (TGR is thioredoxin glutathione reductase), NADPH fluorescence loss, qHTS; AID 448, 2006
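Prx2 activity was followed as the loss of NADPH fluorescence (ex 365/em 450 nm), read every 30 sec for 8 min after H2O2 start. The enzyme mix (50 nM Prx2, 25 nM TGR, GSH, NADPH; pH 7.4 phosphate buffer) was incubated with compound for 15 min at room temperature first.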
Numbers without * were called inactive; ? = inconclusive; · = no result shown; [ ] = remark or other dose. Unless noted, the call rests on the fitted dose curve. Potency means the concentration at half of the fitted maximal effect.

SMILES	AmpC det inh	LT uptake inh	AmpC nodet inh	SmPrx2 inh
CC(C)(C)NC[C@H](O)c1ccccc1Cl	-2%	3%	-9%	>57
CC(=O)NCCn1c(SCC#N)nc2ccccc2c1=O	1%	?	6%	>57
CCOC(=O)N1CCN(c2c(NC3CCN(Cc4ccccc4)CC3)c(=O)c2=O)CC1	10%	-9%	4µM*[single pt active]	>57
N[C@H](Cc1ccc(O)c(I)c1)C(=O)O	-2%	2%	8%	>57
O=C(O)CCCCCC[C@@H]1C(=O)NC(=O)N1CC[C@@H](O)C1CCCCC1	-2%	3%	-2%	>57
COC(=O)c1ccc(CSc2nc3scc(-c4cccs4)c3c(=O)[nH]2)o1	-5%	-2%	13µM*	>57
COC(=O)c1cc2sccc2n1CC(=O)N1CCCc2ccccc21	-6%	10µM*	15%	>57
O=C(CCc1ccc(O)cc1)c1c(O)cc(O)cc1O[C@@H]1O[C@@H](CO)[C@@H](O)[C@@H](O)[C@H]1O	11%	-1%	-2%	>57
COc1ccccc1-c1cc(C(=O)N2CCc3ccccc3C2)no1	7%	?	17%	>57
O=C(CN1CCN(c2ccc(F)cc2)CC1)Nc1nnc(-c2ccccc2)s1	0%	1%	16µM*[single pt active]	>57
O=C1CC(c2ccc(S(=O)(=O)NCc3ccccc3)cc2)CN1 (configuration not stated)	14%	-8%	4µM*[single pt active]	>57
O=C(O)c1ccc2cc(-c3ccc(O)c(C45CC6CC(CC(C6)C4)C5)c3)ccc2c1	·	10µM*	·	·
CC(=O)C1=C(C)NC(SCC(=O)c2ccc(Cl)c(Cl)c2)=C(C#N)C1c1ccco1 (configuration not stated)	6%	?	-4%	·
CCCn1c(OC)nc2c1c(=O)n(C)c(=O)n2C	8%	4%	4µM*[single pt active]	>57
Cc1ccc(S(=O)(=O)CC(=O)Nc2ccc(S(=O)(=O)Nc3onc(C)c3C)cc2)cc1	-3%	-1%	-3%	>57
COc1ccccc1-c1nnc(SCC(=O)NCc2c(C)c(Cl)cc(C(C)C)c2O)o1	0%	10µM*	94%	>57
CN(C)CCCN1c2ccccc2Sc2ccccc21	-1%[12.8 µM]	10µM*	28%[12.8 µM]	>57
COc1ccc(OC)c(CCNC(=O)CC2Oc3ccccc3NC2=O)c1 (configuration not stated)	10%	-7%	14%	>57
CN(C)CN1C(=O)S/C(=C2/C(=O)N(CN(C)C)c3ccccc32)C1=O	-1%[5.75 µM]	-16%[8 µM]	1%[5.75 µM]	>57
N#Cc1c(N2CCCC2)nc(N)c2c(N)nc(N3CCCC3)cc12	8%	-15%	51%	>57
CCN(CC)c1ccc(NC(=O)CSc2nc3ccccc3c(=O)[nH]2)cc1	-6%	1%	10µM*[single pt active]	>57
NC(=O)c1ncn([C@@H]2O[C@@H](CO)[C@@H](O)[C@H]2O)c1O	-1%	6%	-6%	>57
CCCN1C(=O)c2cc(C(=O)NCc3cccs3)ccc2C1O (configuration not stated)	9%	-17%	4µM*[single pt active]	>57
COc1ccc(-c2cc(C(F)(F)F)nc(N3CCN(c4ccccc4)CC3)n2)cc1OC	18%	14%	0%	>57
COCCNS(=O)(=O)c1ccc(C2CNC(=O)C2)cc1 (configuration not stated)	12%	10%	4µM*[single pt active]	>57
SMILES	AmpC det inh	LT uptake inh	AmpC nodet inh	SmPrx2 inh
C/C(=C\COc1cc(=O)[nH]c2ccccc12)CC[C@@H](O)C(C)(C)O	-1%	?	24%	>57
O=C(O)/C=C\[C@H](O)c1ccc(Cl)cc1	-2%	-5%	-12%	>57
Cc1nc(NCc2ccccc2)c2nc(-c3ccccc3)n(CC(C)(C)CN(C)C)c2n1	12%	-5%	112%	·
COc1nc(-c2ccccc2)cc(-c2ccc(OC)c(OC)c2)n1	-6%	13µM*	120%	·
O=C(O)CC(CC(=O)Nc1nncs1)c1ccccc1 (configuration not stated)	-5%	4%	-21%	>57
COc1cccc(Cn2nnc(C(=O)Nc3cc(C)ccc3OC)c2N)c1	11%	-7%	4µM*[single pt active]	>57
CC(CN(C)Cc1ccccc1)OC(=O)C1COc2ccccc2O1 (configuration not stated)	10%	5%	4µM*[single pt active]	>57
CN(C)c1cc(NC(=O)CN2CCOCC2)c2ccccc2n1	12%	-20%	4µM*[single pt active]	>57
CCCCN(CC)CCNc1c(NC2CCN(C(=O)OCC)CC2)c(=O)c1=O	14%	-16%	4µM*[single pt active]	>57
NC(=NCCC[C@@H](N)C(=O)O)N[N+](=O)[O-]	-4%	2%	7%	>57
COc1ccc(-c2nc(CSCC(=O)N3CCN(c4cccc(C)c4)C(C)C3)c(C)o2)cc1OC (configuration not stated)	10%	10µM*	152%	>57
Cn1nc(-c2ccc(Cl)cc2)c2cc(C(=O)N3CCN(c4ccccn4)CC3)sc21	7%	?	4µM*[single pt active]	>57
COc1cccc(C2CC(c3ccccc3OC)n3ncnc3N2)c1 (configuration not stated)	16%	12%	4µM*[single pt active]	>57
COc1ccc(C)cc1NC(=O)c1nnn(CCc2ccccc2)c1N	13%	-5%	4µM*[single pt active]	>57
O=C(O)[C@H]1[C@H](C(=O)O)[C@H]2CC[C@@H]1O2	-3%	2%	9%	>57
COc1ccccc1-c1nnc(SCC(=O)Nc2c(Cl)cccc2Cl)o1	-3%	20%	-14%	>57
Cn1c(=O)c2cc(S(=O)(=O)NC(C(=O)NCc3cccnc3)c3ccccc3)ccc2n(C)c1=O (configuration not stated)	14%	-7%	4µM*[single pt active]	>57
C[C@H](CCC(=O)NN)[C@@H]1CC[C@@H]2[C@H]3CC[C@H]4C[C@@H](O)CC[C@@]4(C)[C@@H]3CC[C@]21C	-3%[5.75 µM]	-9%[8 µM]	-4%[5.75 µM]	>57
N#C/C(C(=O)c1ccccc1)=C1/SC=C(N)N1c1ccccc1	11%	-29%	13µM*	>57
CN1C[C@@H](C(=O)N[C@]2(C)O[C@]3(O)[C@H]4CCCN4C(=O)[C@H](Cc4ccccc4)N3C2=O)C[C@H]2c3cccc4[nH]cc(c34)C[C@@H]21	-6%	13%	147%	>57
Cn1nc(-c2ccc(Cl)cc2)c2cc(C(=O)N3CCCC3)sc21	11%	?	42%	>57
O=C1C2=CC[C@H]3C(=O)N(C[C@@H]4CCCO4)C(=O)[C@@H]3[C@@H]2[C@H](O)[C@@H]2O[C@H]12	·	-8%[8 µM]	·	·
Cc1cc(O)c(C(C)(C)C)cc1Sc1cc(C(C)(C)C)c(O)cc1C	6%	?	13µM*	·
NC(=S)NCCC[C@@H](N)C(=O)O	-3%	6%	-5%	>57
Cc1cc(NC(=O)c2noc3c2CCc2ccccc2-3)no1	9%	-1%	4µM*[single pt active]	>57
CC1=NN(c2ccc(S(=O)(=O)O)cc2C)C(=[OH+])[C@H]1N=Nc1cc(S(=O)(=O)O)ccc1C(=O)O.O.[Cr]	1%[5.75 µM]	1%[8 µM]	0%[5.75 µM]	>57
